LRH-1 inv ag = NR5A2 inverse agonism in reporter assay; inhibition, % at 3.6 µM; AID 602396; O00482; 0.13% of 360,000 active; HEK293T StAR-luciferase reporter, LRH-1 transfected, 24 h;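 active = inhibition above the mean inhibition of all tested compounds plus 3 SD, cut at about 73% in these data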
SRC3 inh = inhibitors of human steroid receptor coactivator 3 (SRC3). Q9Y6Q9. HEK293 GAL4-SRC3 luciferase reporter, luminescence. inhibition, % at 3.6 µM. 0.17% of 360,000 active;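 active = inhibition above a per-campaign cutoff, the mean of all compounds plus 3 SD, cut at about 60% in these data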;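 also: higher means less SRC3-driven luciferase light from the GAL4 reporter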
Target sequence (Q9Y6Q9 whole entry, looked up, the tested form may be a part): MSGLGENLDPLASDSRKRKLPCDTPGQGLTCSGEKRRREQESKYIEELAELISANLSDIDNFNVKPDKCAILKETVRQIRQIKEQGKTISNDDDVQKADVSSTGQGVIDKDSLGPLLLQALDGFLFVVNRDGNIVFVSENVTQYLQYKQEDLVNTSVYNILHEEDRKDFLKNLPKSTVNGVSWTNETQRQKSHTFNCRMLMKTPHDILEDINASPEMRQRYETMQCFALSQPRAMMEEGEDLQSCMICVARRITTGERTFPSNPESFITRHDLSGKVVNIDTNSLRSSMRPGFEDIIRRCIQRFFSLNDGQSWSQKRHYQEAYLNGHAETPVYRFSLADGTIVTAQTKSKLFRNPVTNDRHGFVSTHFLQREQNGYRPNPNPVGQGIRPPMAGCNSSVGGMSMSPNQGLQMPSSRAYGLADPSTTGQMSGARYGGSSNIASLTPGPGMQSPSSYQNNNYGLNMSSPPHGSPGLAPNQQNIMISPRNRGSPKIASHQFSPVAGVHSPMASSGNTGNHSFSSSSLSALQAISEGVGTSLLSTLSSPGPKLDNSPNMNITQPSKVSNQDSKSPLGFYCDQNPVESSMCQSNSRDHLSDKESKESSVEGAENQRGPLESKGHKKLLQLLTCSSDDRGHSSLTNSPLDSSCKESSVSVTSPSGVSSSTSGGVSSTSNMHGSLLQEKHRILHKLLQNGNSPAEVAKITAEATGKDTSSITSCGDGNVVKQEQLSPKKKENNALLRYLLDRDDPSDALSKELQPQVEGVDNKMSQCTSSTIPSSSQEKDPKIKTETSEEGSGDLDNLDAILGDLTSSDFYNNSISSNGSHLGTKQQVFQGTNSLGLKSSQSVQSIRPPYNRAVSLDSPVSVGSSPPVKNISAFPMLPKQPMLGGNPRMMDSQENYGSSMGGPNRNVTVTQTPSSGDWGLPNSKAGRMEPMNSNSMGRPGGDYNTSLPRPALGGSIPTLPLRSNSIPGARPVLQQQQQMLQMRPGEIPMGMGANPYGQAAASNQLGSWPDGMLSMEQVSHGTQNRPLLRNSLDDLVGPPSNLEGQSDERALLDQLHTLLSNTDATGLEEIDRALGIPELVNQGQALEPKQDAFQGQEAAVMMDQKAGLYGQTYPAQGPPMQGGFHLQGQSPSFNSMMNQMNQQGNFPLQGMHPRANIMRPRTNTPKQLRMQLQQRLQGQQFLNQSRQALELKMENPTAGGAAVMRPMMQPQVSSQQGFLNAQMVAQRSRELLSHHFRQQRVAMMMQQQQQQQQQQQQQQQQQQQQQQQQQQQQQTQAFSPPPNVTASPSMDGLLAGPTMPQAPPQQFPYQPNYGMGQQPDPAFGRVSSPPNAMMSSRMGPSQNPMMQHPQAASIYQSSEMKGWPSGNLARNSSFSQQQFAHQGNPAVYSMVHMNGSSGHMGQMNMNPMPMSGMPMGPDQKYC
NR2F2 inh = inhibitors of human COUP-TFII (NR2F2) | P24468 | HEK293T NGFI-A luciferase reporter, luminescence | inhibition, % at 8.6 µM | 0.7% of 370,000 active;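 active = inhibition above a per-plate cutoff, mean inhibition of test wells between control levels plus 3 SD, cut at about 38% in these data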;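 also: cells cotransfected with COUP-TFII expression vector driving the NGFI-A reporter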
GalR3 antag = antagonists of human GalR3 | O60755 | HEK293 GalR3-CNG cAMP membrane potential fluorescence; galR3 body fused to GalR1 C-terminus | inhibition, % at 3 µM | 0.44% of 360,000 active | AID 651719;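 active = inhibition above the screen-wide average plus 3 SD, cut at about 13% in these data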;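 also: forskolin and galanin both at EC90 stimulate the cells; cAMP rise reported by CNG channel membrane potential dye signal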
NCOA2 inhibitor = human SRC2 (NCOA2) inhibition; Q15596; HEK293 GAL4-SRC2 luciferase reporter, luminescence; inhibition, % at 9 µM; 0.17% of 370,000 active;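 active = inhibition above the mean inhibition of all tested compounds plus 3 SD, set per campaign, cut at about 52% in these data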
NCOA1 inh = inhibits human SRC1 coactivator; Q15788; HEK293 GAL4-SRC1 luciferase reporter, luminescence; inhibition, % at 3.6 µM; 0.12% of 360,000 active;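 active = inhibition above the campaign mean plus 3 SD, with each screening campaign given its own cutoff, cut at about 60% in these data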
A number is an active result; – = inactive; · = not tested or not shown; ! = a repeat was not active. Most compounds without a hit are left out; they make up all but 1.1% or so of the library.

SMILES | LRH-1 inv ag | SRC3 inh | NR2F2 inh | GalR3 antag | NCOA2 inhibitor | NCOA1 inh
O=C(CSc1ccc(-c2ccco2)nn1)NCCc1ccccc1 | – | – | – | – | – | –
CCCCn1c(CCl)nc2cc(S(=O)(=O)N3CCOCC3)ccc21 | – | – | – | – | 63.1 | –
CCC[C@H]1[C@@H](OC(=O)N2CCCC2)CC[C@@]23CCCN2C(=O)CCC[C@@H]13 | · | · | – | · | · | ·
COc1ccc(-n2c(-c3ccccc3)nnc2-c2ccc(Cl)cc2)cc1 | – | – | – | – | – | –
CN(C)c1ccc(/C=C/c2ccc3ccccc3n2)cc1 | – | 63.9 | · | · | · | 62.4
COc1cccc(-c2nc(-c3ccccn3)no2)c1 | · | · | – | – | 58.5 | ·
CCCCC(=O)NC(c1ccccc1Cl)c1ccc2cccnc2c1O (stereo not drawn) | – | 73 | – | – | – | –
C[C@@H]1CN([C@@H](C)CO)C(=O)CCCn2nncc2CO[C@H]1CN(C)CC1CC1 | · | · | – | – | – | ·
Cc1c(/C(O)=C2/C(=O)C(=O)N(CCN3CCOCC3)C2c2cccnc2)cnn1-c1ccccc1 (stereo not drawn) | – | – | – | – | – | –
CCOC(=O)[C@@]12CCCC3=C1N(CCC3)C(=O)[C@H]2CC(=O)NCc1ccc(C)o1 | · | · | – | · | – | ·
O=C(N/N=C/c1c(O)ccc2ccccc12)c1[nH]ncc1Br | – | 67.3 | – | – | – | –
COc1ccc(C=NNC(=S)NN=Cc2ccc(OC)c(OC)c2)cc1OC | – | – | – | 15.8 | – | –
CCCCCCCCN1C(=O)[C@@H](CC(=O)NCC2CCCCC2)C[C@@]2(C(=O)OC)C1=C[C@H](C(C)C)O[C@@H]2C1CC1 | · | · | – | · | – | ·
CCN1CCN(C(=S)c2ccc(-c3ccccc3)cc2)CC1 | – | – | – | – | 71 | –
Cc1nnc(-c2ccccc2)c(=O)n1/N=C/c1c(O)ccc2ccccc12 | – | 73.7 | – | – | – | –
N=c1c2c(-c3ccccc3)c(-c3ccccc3)n(Cc3ccccc3)c2ncn1CCCn1ccnc1 | – | 67 | – | – | – | –
N=c1c2c(-c3ccccc3)c(-c3ccccc3)n(Cc3ccccc3)c2ncn1CCO | – | 69.3 | – | – | – | –
COCCCn1c(-c2ccc(Cl)cc2)n[nH]c1=S | – | – | – | – | – | –
O=C(Nc1nc(-c2ccc(S(=O)(=O)N3CCCC3)cc2)cs1)c1cccs1 | – | – | 55 | – | – | –
COC(=O)[C@]12C[C@H](CC(=O)NCc3ccccc3)C(=O)N(CCc3ccc(OC)c(OC)c3)C1=C[C@H](C1CCCC1)O[C@@H]2C | · | · | – | · | – | ·
O=C(c1ccc(F)cc1)C(CN1CCOCC1)c1ccccc1 (stereo not drawn) | – | 73.7 | – | – | – | –
COc1cccc2c1C(CO)N1C(C#N)C3CC(C(=O)O)C(C1C2)N3C (stereo not drawn) | 101.5 | 85.7 | – | – | 54.9 | 86.7
C[C@@H]1ON(C)[C@H]2C[C@H]3c4[nH]c5c(-c6ccccc6)cccc5c4CCN3C[C@@H]12 | · | · | – | – | – | ·
O=C(Nc1ccccc1)C1=C(c2ccccc2)S(=O)(=O)CCS1(=O)=O | – | – | – | – | 54.4 | –
C[C@@H]1CCCCO[C@H](CN(C)S(=O)(=O)c2ccc(F)cc2)[C@@H](C)CN([C@H](C)CO)C(=O)c2cc(NC(=O)Nc3ccc(C(F)(F)F)cc3)ccc2O1 | – | – | – | – | – | –
SMILES | LRH-1 inv ag | SRC3 inh | NR2F2 inh | GalR3 antag | NCOA2 inhibitor | NCOA1 inh
COC(=O)C1=C(CN2CCCc3ccccc32)NC(=O)NC1c1ccc(F)cc1 (stereo not drawn) | 91 | 84 | 96 | – | 85 | 87
Cc1ccc(CSc2sc(C(=O)c3ccccc3)c(N)c2C#N)cc1 | – | – | – | – | – | –
CSc1nc2c(cc1C#N)CCC2 | – | – | – | – | – | –
COC(=O)[C@]12C[C@H](CC(=O)N3CCSCC3)C(=O)N(CCC3=CCCCC3)C1=C[C@H](C(C)(C)C)O[C@@H]2C | · | · | – | – | – | ·
OCC1OC(n2cnc3c(NCc4ccco4)ncnc32)C(O)C1O (stereo not drawn) | – | 63 | – | 86 | – | –
Cc1[nH]c2ccccc2c1CC(=O)Nc1ccc(Nc2cccnc2)c(Br)c1 | · | · | – | – | – | ·
COC(=O)COc1ccc(-c2nccc(-c3ccccn3)n2)cc1 | – | – | – | – | 61 | –
CCOC(=O)C(NCc1ccco1)(NC(=O)c1ccccc1)C(F)(F)F (stereo not drawn) | – | – | – | – | – | –
O=C1CCCc2ccc3ccccc3c21 | – | – | – | – | – | –
CCC(=O)Nc1ccc(NC(=O)c2oc3ccccc3c2C)cc1 | – | – | – | – | 57.5 | –
CCc1ccc(C2=NNC(=Nc3cccc(S(=O)(=O)N(C)C)c3)SC2)cc1 | – | – | 41 | – | – | –
CCCCN(CCCC)CCCNC(=O)Cn1cc(C)c(=O)[nH]c1=O | · | · | – | – | – | ·
Cc1ccc(S(=O)(=O)c2cccc(S(=O)(=O)N3CCOCC3)c2)cc1S(=O)(=O)N1CCOCC1 | – | – | – | – | – | –
CN(C)Cc1c(C(C)(C)O)[nH]c2cc(F)ccc12 | · | · | – | – | – | ·
CC(C)(C)C1=CC(CC(N)=O)(C(C)(C)C)OC1=O (stereo not drawn) | · | · | – | – | – | ·
COc1ccc(-c2cc(C(F)(F)F)nc(S(=O)(=O)CCCC(=O)Nc3cccnc3Cl)n2)cc1OC | – | – | – | 17.4 | – | –
Cc1ccc(NC2=C/C(=N/S(=O)(=O)c3cccs3)c3ccccc3C2=O)cc1 | – | 73.0 | – | – | – | –
Cc1ccc(S(=O)(=O)/N=C2\C=C(Nc3cccc(C(=O)O)c3)C(=O)c3ccccc32)cc1 | – | – | – | – | – | –
COc1ccc2c(n1)Sc1nc3ccccc3nc1N2 | – | – | – | – | 65 | –
Cc1ccc(C2NC(=O)c3ccccc3N2)c(C)c1 (stereo not drawn) | – | – | – | – | – | –
Cc1cc(Nc2ccc(Cl)cc2)nc(NCc2ccccc2)n1 | – | – | – | – | – | –
CCOC(=O)c1cc2sccc2n1CC(=O)N1CCc2ccccc21 | – | 66.7 | – | – | – | –
C#CC(=O)N(c1cccc(OC)c1)C(C(=O)NC1CCCC1)c1cccs1 (stereo not drawn) | 81.3 | – | – | – | – | –
CCCCN1C(=O)C(CC(=O)NCCCN(C)C)CC(C(=O)N2CCOCC2)=C1C (stereo not drawn) | – | – | – | – | – | –
Cc1ccc2c(C)nc(Nc3nc(CSc4nc5ccccc5[nH]4)cc(=O)[nH]3)nc2c1 | – | 65.4 | – | – | – | –
COc1ccccc1N1CCN(S(=O)(=O)CCNC(=O)c2ccc(Br)o2)CC1 | – | – | – | – | – | –

Screening data deposited in PubChem BioAssay by The Scripps Research Institute Molecular Screening Center.
